This is part of a sample that, as a whole, favours compounds with a hit. Of some 83,000 tested, about 20% had one in any assay.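 Interpretation: 100, growth as untreated; towards 0, rising growth inhibition; 0, no net growth; 0 to -100, cell death. Compounds scoring below 10 were considered active.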 Values without a mark were called inactive. Activity calls are given as the source filed them.
Columns and labels:
Experiment in all cases: NCI-60 one-dose screen, 48 h (100 = growth as untreated, 0 = no growth, -100 = all killed)
Details in all cases: 10 µM unless noted
DU-145 prostate = tested on: DU-145 prostate
K-562 leukemia = tested on: K-562 leukemia
MALME-3M melanoma = tested on: MALME-3M melanoma
MDA-MB-231 breast = tested on: MDA-MB-231 breast
RXF 393 renal = tested on: RXF 393 renal
SF-268 CNS = tested on: SF-268 CNS
SF-295 CNS = tested on: SF-295 CNS
SF-539 CNS = tested on: SF-539 CNS
UACC-257 melanoma = tested on: UACC-257 melanoma
M14 melanoma = tested on: M14 melanoma

Structure (SMILES) | growth (DU-145 prostate) | growth (K-562 leukemia) | growth (MALME-3M melanoma) | growth (MDA-MB-231 breast) | growth (RXF 393 renal) [%] | growth (SF-268 CNS) | growth (SF-295 CNS) | growth (SF-539 CNS) | growth (UACC-257 melanoma) | growth (M14 melanoma)
CCOC(=O)c1c(C)nc2c(c1N)CC(=O)N2Cc1ccc(OC)cc1 | 47.4% | 99.8% | 33.6% | 19.6% | 37.7 | 4.12% (active) | 28.5% | 26.4% | 49.4% | 86.8%
N=c1c(S(=O)(=O)c2ccccc2)cc2c(=O)n3ccccc3nc2n1CC1CCCO1 (stereo not given) | 110% | 113% | 118% | 97.9% | 113 | 100% | 112% | 95.6% | 109% | 104%
Cc1ccc(N2C(=O)CCC2=O)cc1 | 112% | 113% | 108% | 93.7% | 121 | 103% | 99.7% | 101% | 109% | 90.9%
CC(=O)OC(c1ccccc1)C1CCOC1=O (stereo not given) | 115% | 108% | 107% | 103% | 101 | 110% | 94.6% | 101% | 102% | 99.9%
COc1ccc(/C=C/C(c2cc(OC)c(OC)c(OC)c2)n2ccnc2)cc1O (stereo not given) | 37.8% | 13.6% | 57.7% | 53% | 33.1 | 56.1% | 16.6% | 23.1% | 34.2% | 18.6%
Cn1cc(-c2nn3cc(-c4cccs4)nc3s2)c2cc(F)ccc21 | 51.1% | 15.5% | 21.2% | 34.5% | 64.4 | 45.2% | 28.2% | 24.3% | 63.4% | 6.34% (active)
O=C(Nc1cnc(Nc2ccc(N3CCOCC3)nc2)nc1Oc1ccc(C(F)(F)F)cc1)c1ccncc1 | 66% | 78.7% | 96.9% | 94.5% | 93.1 | 86.3% | 104% | -53.1% (active) | 92.8% | 99%
CC1(C)NCCC[C@]2(C)[C@H]3CC[C@H]4[C@H]5[C@H](C(=O)/C=C/c6cccnc6)CCC[C@]5(CO)CC[C@@]4(C)[C@]3(C)CC[C@@H]12 | 66.6% | -3.12% (active) | 85.7% | 67.4% | 66.2 | 72.9% | 84.3% | 81.4% | 86.5% | 85.8%
COc1ccc2nc(Cl)c(/C=C3\CC(c4ccccc4)=NN(c4ccccc4)C3=O)cc2c1 | 76.8% | 83.9% | 45.2% | 51.7% | 10.9 | 51.9% | 62.6% | 13.1% | 75.2% | 94.1%
CN1CCN(CCCOc2cccc3nc(Nc4ccc(F)c(F)c4)ccc23)CC1 | 7.31% (active) | -41.5% (active) | -64.8% (active) | -69.9% (active) | 16.4 | 26% | -65% (active) | -53.5% (active) | -76.7% (active) | -78.5% (active)
CCN(CC)CCN1C(=O)c2c(c(C)c3c(oc4ccc(OC)cc43)c2C)C1=O | 94.1% | 90.5% | 91.9% | 96.3% | 82.2 | 94.9% | 105% | 94.1% | 101% | 103%
Cc1cccc2c1C[C@@]1(C2=O)C(c2ccc(C(C)(C)C)cc2)=NOS1=O (stereo not given in full) | 103% | 77.8% | 93.3% | 86.1% | 100 | 94.7% | 99.2% | 108% | 95.8% | 88.8%
CC1(C)C(N)=Nc2cc(OCCCN3Cc4ccccc4C3)c(OCC3CC3)cc21 | 93.8% | 38.8% | -14% (active) | 49.1% | 69.3 | 80.2% | 78.3% | 70.3% | 1.23% (active) | -45.1% (active)

Source: PubChem BioAssay (NCI)
